# Assay results taken from PubChem BioAssay AID1851 (National Center for Advancing Translational Sciences (NCATS), 2009).
# About 4,000 (25%) of roughly 16,000 compounds were called active. About 26% were inconclusive and are not listed. Calls come from the whole dose curve; as a rule, active = well fitted curve in the direction sought with a large enough effect; inconclusive = small, poorly fitted or top-dose-only effect, or effect the other way; inactive = no such curve, though single readings can be large or run the other way. A selection follows. Peptide text beside a SMILES is read from it. * marks the point of attachment. Cbz = O=C(OCc1ccccc1)*
# Molecular target: Cytochrome P450 2C9 (Homo sapiens) (UniProt P11712)
# Sequence (P11712 whole entry, looked up): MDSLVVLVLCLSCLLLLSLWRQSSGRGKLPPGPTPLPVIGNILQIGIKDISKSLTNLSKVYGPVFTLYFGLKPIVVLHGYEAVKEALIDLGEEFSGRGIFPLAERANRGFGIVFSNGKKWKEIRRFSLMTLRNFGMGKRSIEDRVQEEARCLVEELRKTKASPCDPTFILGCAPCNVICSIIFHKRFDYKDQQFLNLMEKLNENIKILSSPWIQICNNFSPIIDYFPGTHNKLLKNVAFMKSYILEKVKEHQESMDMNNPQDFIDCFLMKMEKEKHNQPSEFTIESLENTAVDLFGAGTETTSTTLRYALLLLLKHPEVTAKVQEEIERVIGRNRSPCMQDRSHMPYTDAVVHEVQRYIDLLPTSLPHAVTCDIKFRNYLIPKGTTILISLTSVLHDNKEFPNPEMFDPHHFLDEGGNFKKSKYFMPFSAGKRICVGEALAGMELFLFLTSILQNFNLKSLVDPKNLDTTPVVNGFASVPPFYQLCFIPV
# Experiment: Cytochrome panel assay with activity outcomes
# Conditions: recombinant CYP, pro-luciferin dealkylation, luminescence, p450-cyp2c9; series mostly up to 57.1 µM
# % is set by controls: 0 for no effect and ±100 for the full control effect.
Structure (SMILES),AC50,"activity, negative = inhibition"
Cn1cc([N+](=O)[O-])c(C(=O)Nc2cc(Oc3cccnc3)cc([N+](=O)[O-])c2)n1,5.62 µM (active),
CC1CCCC(C)N1C(=O)c1ccccc1Nc1ccc(SC(F)F)cc1 (stereo not given),7.08 µM (active),
O=C(CNCCO)N1CCc2ccccc21,inactive,
CCCOc1ccc(C2C(=O)N(C3CCCCC3)CC(=O)N2C2CC2)cc1OC (stereo not given),10 µM (active),
CN1C(=O)CC[C@@H]1c1cccnc1,inactive,
COC(=O)C(CC(C)C)NC(=O)C(N)Cc1ccccc1 (stereo not drawn) (H-Phe-Leu-OMe; configuration not given here),inactive,
COC(=O)CCC(NC(=O)OCc1ccccc1)C(=O)NC(CC(C)C)C(=O)OC (stereo not given) (Cbz-Glu(OMe)-Leu-OMe; configuration not given here),0.355 µM (active),
COc1ccc(Cc2nnc(NC(=O)c3ccco3)s2)cc1,2.82 µM (active),
Cn1c(=O)c(-c2ccc(Cl)cc2)nc2cnc(OCc3ccccc3)nc21,inactive,
Cc1ccccc1C(=O)NNC(=O)c1ccoc1C,inactive,
COC(=O)[C@H](C)[C@@H]1C[C@@]1(C)[C@@H](NC(=O)OCc1ccccc1)c1ccccc1,5.01 µM (active),
Cc1cccc2cc(CN(Cc3ccccc3)C(=O)c3cccc(F)c3)c(Cl)nc12,2.24 µM (active),
COc1ccc(-n2c(=O)c(CCc3ccccc3)nc3cnc(N4CCN(C)CC4)nc32)cc1,inactive,
N[C@H](C(=O)O)[C@@H]1[C@@H](C(=O)O)C1(F)F,inactive,
COC(=O)[C@@]1(Cc2ccc(F)cc2)[C@H]2c3cc(C(=O)N4CCCC4)n(Cc4ccc(OC(F)(F)F)cc4)c3C[C@H]2CN1C(=O)c1ccccc1,6.31 µM (active),
Cn1c(=O)c2c(nc(C(=N)SCC(=O)O)n2C)n(C)c1=O,,-13.3% [at 11.4 µM] (inactive)
CO[C@H]1COC(=O)[C@H](C)COC(=O)[C@@H](Cc2ccccc2)NC(=O)C/C=C\[C@H]1C,,-8.74% [at 11.4 µM] (inactive)
O=S(=O)(NCc1cc(-c2ccc(Cl)cc2)no1)c1ccc(Cl)cc1,3.98 µM (active),
O=C(NCc1ccccc1)c1ccc(S(=O)(=O)N2CCCc3ccccc32)cc1,3.16 µM (active),
COc1cccc(C2C3(C#N)C(N)=NC(OC)(OC)C23C#N)c1 (stereo not given),inactive,
O=c1[nH][nH]c(C(F)(F)F)c1C=Nc1ccccc1,inactive,
Oc1ccc(C2Nc3cccc4cccc(c34)N2)c(O)c1,14.1 µM (active),
CCOc1ccc(NC(=S)N(Cc2ccc(N(C)C)cc2)Cc2ccco2)cc1,1 µM (active),

Structure (SMILES),AC50,"activity, negative = inhibition"
[O-][N+]1(CC[N+]2([O-])CCCCC2)CCCCC1,,-6.33% [at 11.4 µM] (inactive)
CC(=O)NNC(=O)C(O)(c1ccccc1)c1ccccc1,inactive,
CN(CCc1ccc(Cl)c(Cl)c1)CCN1CCCCCC1,inactive,
COc1ccc(OC)c2[nH]c(=O)c(CCNC(=O)c3ccc(S(=O)(=O)N(C)C)cc3)cc12,7.94 µM (active),
COc1ccc(-n2c(=O)c(-c3cc(F)cc(F)c3)nc3cnc(N4CCNCC4)nc32)cc1,inactive,
CC(C)(C)NS(=O)(=O)c1ccc(NC(=O)NC2CCCCC2)cc1,20 µM (active),
CO[C@@H]1COC(=O)C/C=C\[C@H](C)COC(=O)[C@H](C)NC(=O)C/C=C\[C@H]1C,,-7.79% [at 11.4 µM] (inactive)
CN1CCN(c2ncncc2-c2ccccc2Cl)CC1,,-9.71% [at 2.29 µM] (inactive)
Cc1ccc(Nc2nc(-c3sc(NC(=O)c4ccc([N+](=O)[O-])cc4)nc3C)cs2)cc1,inactive,
Cc1ccc(OCC(=O)Nn2cnc3ccccc32)cc1,inactive,
COc1ccc2c(c1)OC1=C(C(=O)CCC1)C2C1=C(O)CCCC1=O (stereo not given),22.4 µM (active),
C[C@@](N)(Cc1ccc(O)c(O)c1)C(=O)O,inactive,
CC(C)CN1CC[C@@]2(CCCN(S(=O)(=O)c3ccccc3)C2)C1,inactive,
O=c1nc(-c2ccccc2)cn[nH]1,inactive,
COc1ncc2nc(-c3cc(F)cc(F)c3)c(=O)n(C[C@H]3CCCO3)c2n1,inactive,
Cc1nc2cnc(N3CCN(C)CC3)nc2n(CCc2ccccc2)c1=O,inactive,
Cc1ccc(NCCC(=O)c2ccc(Cl)cc2)cc1C,inactive,
O=C(c1ccco1)N1CCC2(CCCN(C(c3ccccc3)c3ccccc3)C2)CC1,12.6 µM (active),
O=C(NNC(=O)c1cccnc1)Nc1cccc2ccccc12,inactive,
COc1ccc(O[C@H]2C=C[C@@H](c3ccccc3)O[C@H]2COC(=O)CC/C(C)=N\O[C@@H](C)c2cn([C@H](CO)Cc3ccccc3)nn2)cc1,1.26 µM (active),
CN1CCN(C(=O)c2ccc3c(=O)n4c(nc3c2)CCCCC4)CC1,inactive,
Cc1cc(C)n(-c2nc3c(c(=O)[nH]c(=O)n3C)n2CC(C)C)n1,inactive,
O=C(c1cccc(F)c1)N1CCC2(CC1)CN(c1cccc(-c3ccccc3)c1)C2,inactive,

Structure (SMILES),AC50,"activity, negative = inhibition"
COc1ccc(-c2cc(C(F)F)nc(-n3nc(C)cc3C)n2)cc1,28.2 µM (active),
CCOC(=O)CSc1nnc(CSc2nc3sc4c(c3c(=O)[nH]2)CCCC4)n1-c1ccccc1,5.01 µM (active),
CCOC(=O)NNC1CC(=O)N(c2ccc(OC)cc2)C1=O (stereo not given),inactive,
CN1CCCC2(CCN(C(=O)c3cnccn3)CC2)C1,inactive,
CC(C)(C)c1ccc(CN(Cc2ccco2)Cc2nnnn2C2CCCC2)cc1,3.55 µM (active),
CCOC(=O)c1c(-c2ccc(OC)cc2)csc1NC(=O)CCN1C(=O)c2ccccc2C1=O,1.41 µM (active),
O=C(c1cnccn1)N1CCC2(CCN(Cc3nccs3)CC2)CC1,inactive,
N/N=C1/CC(=O)NC(=O)N1,,28.1% [at 11.4 µM] (inactive)
N[C@@H](Cc1cc(CP(=O)(O)O)cc(-c2ccccc2Cl)c1)C(=O)O,inactive,
O=c1c(-c2ccccc2)nc2cnc(N3CCOCC3)nc2n1C1CC1,10 µM (active),
COc1ccc2[nH]cc(CCNc3ccnc(-c4ccccc4C(F)(F)F)n3)c2c1,,-28.2% [at 2.29 µM] (inactive)
N#Cc1ccc(CN2CCC3(CC2)CCN(C(=O)c2cc(C(F)(F)F)cc(C(F)(F)F)c2)CC3)cc1,inactive,
O=C(O)CNC(=O)c1ccccc1O,,1.11% [at 11.4 µM] (inactive)
CCOC(=O)c1c(C)[nH]c2ccc3c(c12)CN1CCc2cc(OC)ccc2[C@@H]1O3,inactive,
O=C(N/N=C/c1cccc(OCc2ccccc2)c1)c1cccs1,2.51 µM (active),
CN1CCN(c2ncc3nc(-c4cc(F)cc(F)c4)c(=O)n(CCc4ccccc4)c3n2)CC1,inactive,
CS(=O)(=O)N1CCC2(CCN(c3ccncc3)CC2)CC1,inactive,
O=C(c1n[nH]c(=O)c2ccccc12)N1CCN(C2c3ccccc3-c3ccccc32)CC1,2.82 µM (active),
C[n+]1cc2c3c(ccc2c2ccc4cc5c(cc4c21)OCO5)OCO3,inactive,
COC(=O)c1ccc(/C=N\NC(=O)c2ccc(C)cc2Cl)cc1,8.91 µM (active),
CC(=O)OCC1=C(C(=O)O)N2C(=O)[C@@H](NC(=O)CSc3ccncc3)[C@@H]2SC1,inactive,
O=S(=O)(N/N=C\c1cn(-c2ccccc2)nc1-c1ccccc1)c1ccccc1,4.47 µM (active),
Cn1c(COc2nnc(-c3ccc(Cl)cc3)c3ccccc23)nc2ccccc21,3.98 µM (active),

Structure (SMILES),AC50,"activity, negative = inhibition"
COC(=O)[C@@]1(Cc2ccc(F)cc2)[C@H]2c3cc(C(=O)N4CCCC4)n(Cc4ccccc4)c3C[C@H]2CN1C(=O)c1ccccc1,3.98 µM (active),
COCCCNC(=O)C(=O)N/N=C/c1ccc(OCC(=O)Nc2cccc(Cl)c2C)c(OC)c1,inactive,
CCc1cc2c(nc1CC)CCN(CC/C(C)=N/OCC[C@@H]1C=C[C@H](OC(C)=O)[C@H](COC(C)=O)O1)C2,,-1.15% [at 11.4 µM] (inactive)
COc1cc([C@H]2c3cc4c(cc3[C@@H](O)[C@@H]3COC(=O)[C@H]23)OCO4)cc(OC)c1OC,6.31 µM (active),
Cc1cc(C)c(C(N)=O)c(SCC(=O)c2ccc(Cl)cc2)n1,12.6 µM (active),
COC(=O)c1ccc(NC(=O)c2ccccc2NS(=O)(=O)c2ccccc2)cc1,0.2 µM (active),
CN(C)CCCc1cc(C(=O)Nc2ccc(-c3ccncc3)cc2)ccc1O,inactive,
COc1ccc(C(=O)N2CCC[C@@]3(CCN(Cc4cc(C(F)(F)F)cc(C(F)(F)F)c4)C3)C2)cc1,inactive,
CCCCCCCCN1C(=O)N(C)C(N(O)C(=O)NC)C1(C)C (stereo not given),inactive,
O=C(/C=C\c1ccccc1)c1ccccc1O,,-9.15% [at 11.4 µM] (inactive)
CS(=O)(=O)N1CCC2(CC1)CN(c1ncccn1)C2,inactive,
O=C(CNC(=O)c1ccco1)OC(C(=O)c1ccccc1)c1ccccc1 (stereo not given),25.1 µM (active),
Cc1cc(OCCNCCO)cc(C)c1Cl,inactive,
CC(C)N(CC(=O)O)CC(=O)O,,-8.23% [at 11.4 µM] (inactive)
CCOc1ccccc1Nc1nc(-c2sc(NC(=O)c3ccccc3)nc2C)cs1,2.51 µM (active),
COc1ccc(CCNC[C@H](O)c2ccc(O)cc2)cc1OC,inactive,
O=C(c1ccc(C(F)(F)F)cc1)c1c[nH]c(C(=O)NCCCn2ccnc2)c1,1.12 µM (active),
CCOC(=O)CSc1cc(=O)n(C)c2cc(Cl)ccc12,14.1 µM (active),
O=C(N/N=C/c1ccco1)/C(=C/c1cccc([N+](=O)[O-])c1)NC(=O)c1ccccc1,inactive,
CCCCC(C=O)NC(=O)C(CC(C)C)NC(=O)OCc1ccccc1 (stereo not given),inactive,
COc1ccccc1-c1cc(NCc2cnc(C)cn2)ncn1,,9.42% [at 2.29 µM] (inactive)
